# In the supplement of paper PMC8728848:
# The entries come from a sample that favours the strongest signals as a whole.
# How the values were obtained:
# Assay in all cases: glycan array binding signal (z-score within array); higher = stronger binding
# Settings in all cases: glycan notation: IUPAC condensed, linker removed
# Gal6P(b1-4)GlcNAc = target: Gal6P(b1-4)GlcNAc
# Procedure, shortened: (§1)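 Glycan array binding is given as a within-array Z-score, which can be read as non-binding when negative. The arrays, 3228 of them, came from the Consortium for Functional Glycomics database and were retained only where the protein sequence was available. Z-scores were averaged across arrays of the same protein sequence at different concentrations or buffers and across linkers.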
# [1] = target: GlcA3S(b1-3)Gal(b1-4)GlcNAc(b1-2)Man
# Procedure, shortened: as §1
# [2] = target: GlcNAc(a1-4)Gal(b1-4)GlcNAc(b1-3)Gal(b1-4)[Fuc(a1-3)]GlcNAc(b1-3)Gal(b1-4)[Fuc(a1-3)]GlcNAc
# Procedure, shortened: as §1
# [3] = target: GlcNAc(b1-3)Gal(b1-4)GlcNAc(b1-2)[GlcNAc(b1-3)Gal(b1-4)GlcNAc(b1-6)]Man(a1-6)[GlcNAc(b1-3)Gal(b1-4)GlcNAc(b1-2)Man(a1-3)]Man(b1-4)GlcNAc(b1-4)GlcNAc
# Procedure, shortened: as §1
# [4] = target: GlcNAc(b1-3)Gal(b1-4)GlcNAc(b1-3)Gal(b1-4)GlcNAc
# Procedure, shortened: as §1
# [5] = target: GlcNAc(b1-3)Gal(b1-4)GlcNAc(b1-3)Gal(b1-4)GlcNAc(b1-2)Man(a1-3)[GlcNAc(b1-3)Gal(b1-4)GlcNAc(b1-3)Gal(b1-4)GlcNAc(b1-2)Man(a1-6)]Man(b1-4)GlcNAc(b1-4)GlcNAc
# Procedure, shortened: as §1
# [6] = target: GlcNAc(b1-3)Gal(b1-4)GlcNAc(b1-3)Gal(b1-4)GlcNAc(b1-3)Gal(b1-4)GlcNAc(b1-2)Man(a1-3)[GlcNAc(b1-3)Gal(b1-4)GlcNAc(b1-3)Gal(b1-4)GlcNAc(b1-3)Gal(b1-4)GlcNAc(b1-2)Man(a1-6)]Man(b1-4)GlcNAc(b1-4)[Fuc(a1-6)]GlcNAc
# Procedure, shortened: as §1
# [7] = target: GlcNAc(b1-3)Gal(b1-4)GlcNAc(b1-3)Gal(b1-4)GlcNAc(b1-3)Gal(b1-4)GlcNAc(b1-2)[GlcNAc(b1-3)Gal(b1-4)GlcNAc(b1-3)Gal(b1-4)GlcNAc(b1-3)Gal(b1-4)GlcNAc(b1-6)]Man(a1-6)[GlcNAc(b1-3)Gal(b1-4)GlcNAc(b1-3)Gal(b1-4)GlcNAc(b1-3)Gal(b1-4)GlcNAc(b1-2)Man(a1-3)]Man(b1-4)GlcNAc(b1-4)[Fuc(a1-6)]GlcNAc
# Procedure, shortened: as §1
# [8] = target: GlcNAc(b1-3)Gal(b1-4)GlcNAc(b1-3)Gal(b1-4)GlcNAc(b1-3)Gal(b1-4)GlcNAc(b1-3)Gal(b1-4)GlcNAc(b1-2)[GlcNAc(b1-3)Gal(b1-4)GlcNAc(b1-3)Gal(b1-4)GlcNAc(b1-3)Gal(b1-4)GlcNAc(b1-3)Gal(b1-4)GlcNAc(b1-6)]Man(a1-6)[GlcNAc(b1-3)Gal(b1-4)GlcNAc(b1-3)Gal(b1-4)GlcNAc(b1-3)Gal(b1-4)GlcNAc(b1-3)Gal(b1-4)GlcNAc(b1-2)Man(a1-3)]Man(b1-4)GlcNAc(b1-4)[Fuc(a1-6)]GlcNAc
# Procedure, shortened: as §1
# [9] = target: GlcNAc(b1-3)Gal(b1-4)GlcNAc(b1-3)Gal(b1-4)GlcNAc(b1-3)GalNAc
# Procedure, shortened: as §1
# [10] = target: GlcNAc(b1-4)GlcNAc(b1-4)GlcNAc(b1-4)GlcNAc(b1-4)GlcNAc(b1-4)GlcNAc
# Procedure, shortened: as §1
# [11] = target: Man(a1-2)Man(a1-2)Man(a1-6)[Man(a1-3)]Man
# Procedure, shortened: as §1
# [12] = target: Man(a1-2)Man(a1-3)[Man(a1-2)Man(a1-6)]Man(a1-6)[Man(a1-2)Man(a1-2)Man(a1-3)]Man
# Procedure, shortened: as §1
# [13] = target: Neu5Ac(a2-3)Gal(b1-3)GalNAc(b1-4)[Neu5Ac(a2-3)]Gal(b1-4)Glc
# Procedure, shortened: as §1
# [14] = target: Neu5Ac(a2-3)Gal(b1-3)GalNAc(b1-4)[Neu5Ac(a2-8)Neu5Ac(a2-3)]Gal(b1-4)Glc
# Procedure, shortened: as §1
# [15] = target: Neu5Ac(a2-3)Gal(b1-3)GlcNAc(b1-2)Man
# Procedure, shortened: as §1
# [16] = target: Neu5Ac(a2-3)Gal(b1-3)[Neu5Ac(a2-6)]GalNAc
# Procedure, shortened: as §1
# [17] = target: Neu5Ac(a2-3)Gal(b1-4)GlcNAc(b1-2)[Neu5Ac(a2-3)Gal(b1-4)GlcNAc(b1-6)]Man(a1-6)[Neu5Ac(a2-3)Gal(b1-4)GlcNAc(b1-2)Man(a1-3)][GlcNAc(b1-4)]Man(b1-4)GlcNAc(b1-4)GlcNAc
# Procedure, shortened: as §1
# [18] = target: Neu5Ac(a2-3)Gal(b1-4)GlcNAc(b1-3)Gal(b1-4)GlcNAc(b1-3)Gal(b1-4)GlcNAc(b1-2)Man(a1-3)[Neu5Ac(a2-3)Gal(b1-4)GlcNAc(b1-3)Gal(b1-4)GlcNAc(b1-3)Gal(b1-4)GlcNAc(b1-2)Man(a1-6)]GalNAc
# Procedure, shortened: as §1
# [19] = target: Neu5Ac(a2-6)Gal(b1-4)GlcNAc(b1-3)Gal(b1-4)GlcNAc(b1-3)Gal(b1-4)GlcNAc(b1-2)Man(a1-3)[Neu5Ac(a2-6)Gal(b1-4)GlcNAc(b1-3)Gal(b1-4)GlcNAc(b1-3)Gal(b1-4)GlcNAc(b1-2)Man(a1-6)]GalNAc
# Procedure, shortened: as §1
# [20] = target: Neu5Ac(a2-6)GlcNAc(b1-4)GlcNAc
# Procedure, shortened: as §1
# [21] = target: Neu5Ac(a2-8)Neu5Ac(a2-3)[GalNAc(b1-4)]Gal(b1-4)Glc
# Procedure, shortened: as §1
# [22] = target: Neu5Ac(a2-8)Neu5Ac(a2-8)Neu5Ac(a2-3)[Gal(b1-3)GalNAc(b1-4)]Gal(b1-4)Glc
# Procedure, shortened: as §1
# Neu5Gc(a2-3)Gal(b1-4)Glc = target: Neu5Gc(a2-3)Gal(b1-4)Glc
# Procedure, shortened: as §1
# [23] = target: Neu5Gc(a2-8)Neu5Gc(a2-3)Gal(b1-4)GlcNAc(b1-3)Gal(b1-4)GlcNAc
# Procedure, shortened: as §1
binder,measurement,setting,value
"MPA (Maclura pomifera), P18674 (protein) GVTFDDGAYTGIREINFEYNSETAIGGLRVTYDLNGMPFVAEDHKSFITGFKPVKISLEFPSEYIVEVSGYVGKVEGYTVIRSLTFKTNKQTYGPYGVTNGTPFSLPIENGLIVGFKGSIGYWLDYFSIYLSL",glycan array binding signal (z-score),Gal6P(b1-4)GlcNAc,-0.561
same,glycan array binding signal (z-score),[1],-0.571
same,glycan array binding signal (z-score),[2],-0.148
same,glycan array binding signal (z-score),[3],5.1
same,glycan array binding signal (z-score),[4],-0.233
same,glycan array binding signal (z-score),[5],3.5
same,glycan array binding signal (z-score),[6],5.73
same,glycan array binding signal (z-score),[7],4.46
same,glycan array binding signal (z-score),[8],0.56
same,glycan array binding signal (z-score),[9],-0.343
same,glycan array binding signal (z-score),[10],-0.082
same,glycan array binding signal (z-score),[11],-0.161
same,glycan array binding signal (z-score),[12],-0.215
same,glycan array binding signal (z-score),[13],-0.301
same,glycan array binding signal (z-score),[14],-0.179
same,glycan array binding signal (z-score),[15],1.21
same,glycan array binding signal (z-score),[16],0.304
same,glycan array binding signal (z-score),[17],-0.334
same,glycan array binding signal (z-score),[18],3.56
same,glycan array binding signal (z-score),[19],6.71
same,glycan array binding signal (z-score),[20],-0.39
same,glycan array binding signal (z-score),[21],-0.273
same,glycan array binding signal (z-score),[22],-0.044
same,glycan array binding signal (z-score),Neu5Gc(a2-3)Gal(b1-4)Glc,-0.156
same,glycan array binding signal (z-score),[23],-0.219
